Data published in PubChem BioAssay (EPA / NIEHS).
Inconclusive results are not listed. The source made the active and inactive calls. Rule for the calls, unless noted: active = hit-call score of the fitted dose curve at least 0.9, where 1 is the maximum; inconclusive = response in the unintended direction; inactive = score below 0.9.

Key:
[1] = ATG_TAL_CIS: Attagene CIS-FACTORIAL HepG2 Assay for human TAL Basal Promoter (AID 2282966; active = hit-call score of the fitted dose curve at least 0.9, where 1 is the maximum; inactive = score below 0.9;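 note: background control endpoint measuring basal TAL promoter reporter mRNA not a specific factor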); settings: HepG2 Attagene cis-factorial TAL promoter reporter; actives raise or lower the signal
Outline: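 Background-control endpoint: basal TAL promoter reporter transcripts in transiently transfected HepG2, measured 24 h after dosing. Read-out by RT-PCR with fluorescent primer extension and capillary electrophoresis; gain or loss of signal fitted relative to DMSO.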

[2] = ATG_TGFb_CIS: Attagene CIS-FACTORIAL HepG2 Assay for human Transforming Growth Factor (TGF) (AID 2282967; active = hit-call score of the fitted dose curve at least 0.9, where 1 is the maximum; inactive = score below 0.9); settings: HepG2 Attagene CIS TGFb reporter, mRNA transcription; actives raise or lower the signal
Outline: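 Bidirectional fitting relative to DMSO gave the endpoint. Underlying data: reporter mRNA from HepG2 cells carrying transiently transfected cis-regulated reporter constructs, harvested 24 h after dosing and analyzed by RT-PCR and capillary electrophoresis.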

[3] = ATG_VDRE_CIS: Attagene CIS-FACTORIAL HepG2 Assay for human Vitamin D Receptor Element (VDRE) (AID 2282968; active = hit-call score of the fitted dose curve at least 0.9, where 1 is the maximum; inactive = score below 0.9); settings: HepG2 VDRE cis-reporter transcription, actives raise or lower the signal
Outline: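 Measures endogenous factor activity through cis-element-driven reporter transcripts in transiently transfected HepG2. Cells are treated 24 h; reporter mRNA is quantified by RT-PCR and capillary electrophoresis; fitting is bidirectional.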

[4] = molecular target: Nuclear receptor subfamily 1 group I member 3 (Homo sapiens) (UniProt Q14994); assay: ATG_CAR_TRANS: Attagene TRANS-FACTORIAL HepG2 Assay for human Constitutive Androstane Receptor (CAR) (AID 2282969); settings: HepG2 Attagene TRANS-FACTORIAL CAR reporter;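 note: activators raise reporter mRNA above DMSO so AC50 marks induction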
Chain of Nuclear receptor subfamily 1 group I member 3 (Homo sapiens) (Q14994 whole entry, looked up, the tested form may be a part): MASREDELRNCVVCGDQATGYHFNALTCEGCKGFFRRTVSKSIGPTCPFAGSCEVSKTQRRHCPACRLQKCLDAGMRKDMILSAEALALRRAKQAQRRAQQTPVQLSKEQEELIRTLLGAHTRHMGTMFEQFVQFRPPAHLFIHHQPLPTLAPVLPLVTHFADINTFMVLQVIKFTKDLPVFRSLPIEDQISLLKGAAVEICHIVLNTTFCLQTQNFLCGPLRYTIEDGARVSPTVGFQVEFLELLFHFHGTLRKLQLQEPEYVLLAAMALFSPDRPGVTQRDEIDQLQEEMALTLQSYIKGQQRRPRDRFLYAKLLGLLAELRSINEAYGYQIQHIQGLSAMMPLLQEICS
Outline: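 Signal is reporter mRNA induction relative to DMSO, measured 24 h after dosing by RT-PCR with fluorescent primer extension and capillary electrophoresis. Human HepG2 liver cells carried transiently transfected chimeric NR-Gal4/GAL4-UAS reporter constructs.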

[5] = molecular target: X-box-binding protein 1 (Homo sapiens) (UniProt P17861); assay: ATG_Xbp1_CIS: Attagene CIS-FACTORIAL HepG2 Assay for human X-box Binding Protein 1 (XBP1) (AID 2282972; active = hit-call score of the fitted dose curve at least 0.9, where 1 is the maximum; inactive = score below 0.9); settings: HepG2 XBP1 cis-element reporter, Attagene multiplex; actives raise or lower the signal
Chain of X-box-binding protein 1 (Homo sapiens) (P17861 whole entry, looked up): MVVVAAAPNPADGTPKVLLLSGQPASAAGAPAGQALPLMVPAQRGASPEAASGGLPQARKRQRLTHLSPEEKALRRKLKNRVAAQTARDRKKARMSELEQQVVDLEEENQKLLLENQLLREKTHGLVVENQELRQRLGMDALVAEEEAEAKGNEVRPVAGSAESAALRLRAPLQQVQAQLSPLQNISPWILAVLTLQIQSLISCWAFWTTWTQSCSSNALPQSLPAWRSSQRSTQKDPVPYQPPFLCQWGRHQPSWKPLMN
Outline: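 Reporter transcripts were quantified by RT-PCR with fluorescent primer extension and capillary electrophoresis after 24 h chemical exposure. Cells: transiently transfected HepG2 carrying cis-regulated reporter constructs; data fitted bidirectionally relative to DMSO.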

[6] = ATG_GAL4_TRANS: Attagene TRANS-FACTORIAL HepG2 Assay for GAL4 (Internal Marker) (AID 2282976); settings: HepG2 Attagene TRANS GAL4 internal marker reporter
Outline: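 In transfected human HepG2 liver cells dosed 24 h, GAL4 reporter mRNA serves as a baseline marker. Detection by RT-PCR with fluorescent capillary electrophoresis, activity fitted upward relative to DMSO.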

[7] = molecular target: Glucocorticoid receptor (Homo sapiens) (UniProt P04150); assay: ATG_GR_TRANS: Attagene TRANS-FACTORIAL HepG2 Assay for human Glucocorticoid Receptor (GR) (AID 2282978); settings: HepG2 Attagene TRANS GR reporter, mRNA transcription;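 note: activators score as hits since higher reporter transcript over DMSO is fitted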
Chain of Glucocorticoid receptor (Homo sapiens) (P04150 whole entry, looked up, the tested form may be a part): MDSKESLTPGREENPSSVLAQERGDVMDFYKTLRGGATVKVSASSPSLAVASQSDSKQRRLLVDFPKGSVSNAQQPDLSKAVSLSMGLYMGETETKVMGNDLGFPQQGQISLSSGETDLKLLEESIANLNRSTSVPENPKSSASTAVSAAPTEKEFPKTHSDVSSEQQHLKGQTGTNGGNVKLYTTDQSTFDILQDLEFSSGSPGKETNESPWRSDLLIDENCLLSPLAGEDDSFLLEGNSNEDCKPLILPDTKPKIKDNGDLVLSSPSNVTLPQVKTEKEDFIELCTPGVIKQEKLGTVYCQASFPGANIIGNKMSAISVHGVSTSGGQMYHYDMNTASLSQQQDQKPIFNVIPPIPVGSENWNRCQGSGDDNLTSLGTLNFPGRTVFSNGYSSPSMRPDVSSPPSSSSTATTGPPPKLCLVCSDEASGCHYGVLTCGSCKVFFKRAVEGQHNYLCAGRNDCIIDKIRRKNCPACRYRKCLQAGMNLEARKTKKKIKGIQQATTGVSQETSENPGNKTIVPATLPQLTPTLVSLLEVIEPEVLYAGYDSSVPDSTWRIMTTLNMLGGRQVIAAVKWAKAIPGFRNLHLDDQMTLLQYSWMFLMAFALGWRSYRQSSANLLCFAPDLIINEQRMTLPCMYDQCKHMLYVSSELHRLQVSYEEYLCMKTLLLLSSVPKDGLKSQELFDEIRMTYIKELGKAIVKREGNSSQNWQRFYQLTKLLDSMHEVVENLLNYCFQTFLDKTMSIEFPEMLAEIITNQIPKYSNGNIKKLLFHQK
Outline: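 Reporter transcript levels, detected by fluorescence after RT-PCR and capillary electrophoresis, served as the endpoint. HepG2 cells bearing transfected GAL4-UAS reporters responsive to NR-GAL4 chimeras were incubated with compound 24 h; DMSO defined baseline.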

[8] = molecular target: Bile acid receptor (Homo sapiens) (UniProt Q96RI1); assay: ATG_FXR_TRANS: Attagene TRANS-FACTORIAL HepG2 Assay for Farnesoid X Receptor (FXR) (AID 2282979); settings: HepG2 Attagene TRANS FXR-GAL4 reporter transcription;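 note: hits raise reporter mRNA above DMSO so AC50 marks FXR activation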
Chain of Bile acid receptor (Homo sapiens) (Q96RI1 whole entry, looked up, the tested form may be a part): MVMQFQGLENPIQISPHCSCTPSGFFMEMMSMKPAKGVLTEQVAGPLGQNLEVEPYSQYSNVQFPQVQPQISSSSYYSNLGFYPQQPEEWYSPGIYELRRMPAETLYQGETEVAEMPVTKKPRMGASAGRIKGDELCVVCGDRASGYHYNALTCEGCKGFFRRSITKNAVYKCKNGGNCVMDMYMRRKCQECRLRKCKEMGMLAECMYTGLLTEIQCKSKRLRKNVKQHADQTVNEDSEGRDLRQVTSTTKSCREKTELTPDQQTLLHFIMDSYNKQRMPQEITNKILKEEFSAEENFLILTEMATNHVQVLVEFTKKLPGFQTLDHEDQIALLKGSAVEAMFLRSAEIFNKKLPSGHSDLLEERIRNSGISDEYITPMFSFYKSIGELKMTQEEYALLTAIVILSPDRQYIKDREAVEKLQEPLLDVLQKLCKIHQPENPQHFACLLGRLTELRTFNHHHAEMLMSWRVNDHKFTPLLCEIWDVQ
Outline: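 Reporter transcripts from transfected HepG2 cells were measured 24 h after dosing, using RT-PCR with capillary electrophoresis of 6-FAM-labelled fragments. The read-out reflects activity of exogenous FXR-Gal4 chimera on GAL4-UAS units, with induction relative to DMSO.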

[9] = ATG_M_06_TRANS: Attagene TRANS-FACTORIAL HepG2 Assay for M06 Transcription Factor (Internal Marker) (AID 2282983); settings: HepG2 Attagene TRANS M06 internal marker reporter
Outline: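 Background-control reporter readout: after 24 h chemical exposure of transiently transfected HepG2 (GAL4-UAS reporter units), mRNA quantified by RT-PCR with fluorescent labeling and capillary electrophoresis. Gain-of-signal fitting against DMSO baseline.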

[10] = ATG_M_32_TRANS: Attagene TRANS-FACTORIAL HepG2 Assay for M32 Transcription Factor (Internal Marker) (AID 2282984); settings: HepG2 Attagene TRANS M32 internal marker reporter
Outline: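 Cell-based TRANS-format assay in HepG2: exogenous chimeric GAL4 reporter units transiently expressed, compounds applied 24 h. Reporter mRNA detected by RT-PCR plus capillary electrophoresis; this readout is an internal background marker.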

[11] = molecular target: Nuclear receptor subfamily 4 group A member 2 (Homo sapiens) (UniProt P43354); assay: ATG_NURR1_TRANS: Attagene TRANS-FACTORIAL HepG2 Assay for human Nuclear Receptor Related Protein 1 (NURR1) (AID 2282985); settings: HepG2 Attagene TRANS reporter, mRNA readout
Chain of Nuclear receptor subfamily 4 group A member 2 (Homo sapiens) (P43354 whole entry, looked up, the tested form may be a part): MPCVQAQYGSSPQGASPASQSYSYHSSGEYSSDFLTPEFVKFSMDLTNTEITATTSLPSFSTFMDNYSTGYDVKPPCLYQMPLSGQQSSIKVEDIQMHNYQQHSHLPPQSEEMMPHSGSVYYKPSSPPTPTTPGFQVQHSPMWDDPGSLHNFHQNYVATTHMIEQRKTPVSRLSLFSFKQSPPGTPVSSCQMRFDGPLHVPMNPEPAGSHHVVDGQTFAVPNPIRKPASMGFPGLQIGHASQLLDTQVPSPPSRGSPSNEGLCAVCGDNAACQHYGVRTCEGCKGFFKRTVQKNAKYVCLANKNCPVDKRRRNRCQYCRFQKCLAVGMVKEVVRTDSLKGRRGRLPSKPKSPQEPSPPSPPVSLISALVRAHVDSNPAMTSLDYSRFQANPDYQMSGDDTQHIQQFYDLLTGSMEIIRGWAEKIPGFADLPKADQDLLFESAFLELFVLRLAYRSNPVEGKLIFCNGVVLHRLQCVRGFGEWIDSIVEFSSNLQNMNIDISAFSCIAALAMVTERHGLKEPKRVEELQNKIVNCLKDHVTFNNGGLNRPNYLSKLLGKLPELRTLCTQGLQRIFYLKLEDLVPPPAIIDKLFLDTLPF
Outline: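 Measures transcriptional activation by an exogenous NR-Gal4 chimera in transfected HepG2 liver cells. After 24 h, reporter RNA is reverse-transcribed, amplified and resolved by capillary electrophoresis; DMSO defines baseline.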

[12] = molecular target: Transcriptional activator Myb (Homo sapiens) (UniProt P10242); assay: ATG_Myb_CIS: Attagene CIS-FACTORIAL HepG2 Assay for human Myeloblastosis (Myb) Proto-Oncogene Transcription Factor (AID 2282986; active = hit-call score of the fitted dose curve at least 0.9, where 1 is the maximum; inactive = score below 0.9); settings: HepG2 Attagene CIS-FACTORIAL Myb reporter transcription; actives raise or lower the signal
Chain of Transcriptional activator Myb (Homo sapiens) (P10242 whole entry, looked up): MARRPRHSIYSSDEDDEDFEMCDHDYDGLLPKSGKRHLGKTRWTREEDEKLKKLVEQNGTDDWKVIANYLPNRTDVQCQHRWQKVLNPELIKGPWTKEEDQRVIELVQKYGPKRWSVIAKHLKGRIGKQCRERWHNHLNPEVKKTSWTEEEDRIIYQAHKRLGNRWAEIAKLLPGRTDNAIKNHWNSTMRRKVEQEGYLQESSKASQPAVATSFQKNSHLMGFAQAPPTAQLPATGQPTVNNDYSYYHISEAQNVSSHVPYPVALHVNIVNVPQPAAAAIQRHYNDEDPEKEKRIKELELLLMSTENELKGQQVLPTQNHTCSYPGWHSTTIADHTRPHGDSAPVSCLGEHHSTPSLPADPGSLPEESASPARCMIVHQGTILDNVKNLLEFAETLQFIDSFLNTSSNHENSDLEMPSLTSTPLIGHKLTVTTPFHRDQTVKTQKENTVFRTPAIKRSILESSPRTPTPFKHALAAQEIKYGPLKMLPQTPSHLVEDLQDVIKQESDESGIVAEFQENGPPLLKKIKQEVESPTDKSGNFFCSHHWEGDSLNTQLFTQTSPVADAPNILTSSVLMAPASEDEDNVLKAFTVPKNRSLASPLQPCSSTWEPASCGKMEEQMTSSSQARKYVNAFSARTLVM
Outline: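 Transiently transfected HepG2 cells, treated 24 h. Reporter mRNA quantified by RT-PCR/capillary electrophoresis; bidirectional fit relative to DMSO.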

[13] = ATG_M_19_TRANS: Attagene TRANS-FACTORIAL HepG2 Assay for M19 Transcription Factor (Internal Marker) (AID 2282974); settings: HepG2 Attagene TRANS-FACTORIAL M19 internal marker reporter
Outline: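 Reporter mRNA induction was measured in transfected HepG2 cells 24 h after dosing. Endpoint fitted upward relative to DMSO and serves as a background control within the multiplexed TRANS panel.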

[14] = molecular target: Oxysterols receptor LXR-alpha (Homo sapiens) (UniProt Q13133); assay: ATG_LXRa_TRANS: Attagene TRANS-FACTORIAL HepG2 Assay for human Liver X Receptor alpha (LXRa) (AID 2282980); settings: HepG2 Attagene TRANS reporter, LXRa transactivation
Chain of Oxysterols receptor LXR-alpha (Homo sapiens) (Q13133 whole entry, looked up, the tested form may be a part): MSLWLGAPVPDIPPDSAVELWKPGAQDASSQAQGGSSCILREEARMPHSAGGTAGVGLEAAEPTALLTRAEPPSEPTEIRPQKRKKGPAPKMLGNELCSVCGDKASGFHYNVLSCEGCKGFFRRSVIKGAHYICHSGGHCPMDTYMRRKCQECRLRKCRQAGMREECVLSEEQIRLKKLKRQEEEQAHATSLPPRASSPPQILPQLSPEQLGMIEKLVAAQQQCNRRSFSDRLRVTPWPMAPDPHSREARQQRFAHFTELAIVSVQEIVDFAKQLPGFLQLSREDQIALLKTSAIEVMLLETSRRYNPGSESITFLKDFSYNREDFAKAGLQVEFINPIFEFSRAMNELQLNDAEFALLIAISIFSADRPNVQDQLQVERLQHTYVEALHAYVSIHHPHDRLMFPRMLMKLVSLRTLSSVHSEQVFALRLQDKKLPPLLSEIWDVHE
Outline: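 Chemical-induced reporter mRNA measured by RT-PCR with fluorescent labelling and capillary electrophoresis after 24 h dosing of transiently transfected HepG2 cells expressing exogenous NR-Gal4 chimeras; increases scored against DMSO baseline.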

[15] = molecular target: Oxysterols receptor LXR-beta (Homo sapiens) (UniProt P55055); assay: ATG_LXRb_TRANS: Attagene TRANS-FACTORIAL HepG2 Assay for human Liver X Receptor beta (LXRb) (AID 2282981); settings: HepG2 Attagene TRANS GAL4-LXRb reporter, mRNA
Chain of Oxysterols receptor LXR-beta (Homo sapiens) (P55055 whole entry, looked up, the tested form may be a part): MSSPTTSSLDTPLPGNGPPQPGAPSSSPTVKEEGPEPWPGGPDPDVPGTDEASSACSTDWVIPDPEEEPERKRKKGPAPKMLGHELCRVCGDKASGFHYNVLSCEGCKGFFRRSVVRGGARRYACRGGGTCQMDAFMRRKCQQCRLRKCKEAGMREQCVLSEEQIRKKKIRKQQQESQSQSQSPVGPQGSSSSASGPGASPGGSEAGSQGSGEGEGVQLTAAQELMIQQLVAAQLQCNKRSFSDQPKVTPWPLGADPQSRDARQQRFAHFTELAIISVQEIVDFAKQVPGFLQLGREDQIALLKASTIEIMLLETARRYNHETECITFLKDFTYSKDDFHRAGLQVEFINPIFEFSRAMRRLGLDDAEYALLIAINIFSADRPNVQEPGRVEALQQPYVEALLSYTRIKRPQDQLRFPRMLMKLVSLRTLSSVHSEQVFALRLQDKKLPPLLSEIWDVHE
Outline: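 After 24 h of chemical treatment, transfected HepG2 cells yield total RNA; reporter cDNA is PCR-amplified, FAM-labelled, HpaI-cut and run on capillary electrophoresis. Signal reflects chimeric LXRb-Gal4 activity on GAL4-UAS reporters.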

[16] = molecular target: Hepatocyte nuclear factor 4-alpha (Homo sapiens) (UniProt P41235); assay: ATG_HNF4a_TRANS: Attagene TRANS-FACTORIAL HepG2 Assay for human Hepatocyte Nuclear Factor 4 alpha (HNF4a) (AID 2282982); settings: HepG2 HNF4a transactivation reporter, mRNA readout
Chain of Hepatocyte nuclear factor 4-alpha (Homo sapiens) (P41235 whole entry, looked up): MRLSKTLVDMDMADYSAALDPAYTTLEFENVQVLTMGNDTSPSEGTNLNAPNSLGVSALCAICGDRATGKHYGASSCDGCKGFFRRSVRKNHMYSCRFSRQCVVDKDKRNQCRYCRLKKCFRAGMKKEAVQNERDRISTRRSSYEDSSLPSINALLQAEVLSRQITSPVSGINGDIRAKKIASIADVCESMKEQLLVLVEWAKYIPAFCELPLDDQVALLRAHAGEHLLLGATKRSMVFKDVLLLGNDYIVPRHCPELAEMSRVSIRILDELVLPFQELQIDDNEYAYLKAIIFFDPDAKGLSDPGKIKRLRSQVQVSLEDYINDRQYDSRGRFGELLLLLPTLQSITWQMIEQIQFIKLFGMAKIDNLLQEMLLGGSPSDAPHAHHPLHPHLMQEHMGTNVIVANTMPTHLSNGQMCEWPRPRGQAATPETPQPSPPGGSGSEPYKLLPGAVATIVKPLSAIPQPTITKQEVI
Outline: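 Multiplexed reporter assay: transfected HepG2, 24 h exposure, total RNA → oligo(dT) RT → PCR → 6-FAM extension → HpaI digest → CE fluorescence. DMSO = negative control.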

[17] = molecular target: Nuclear respiratory factor 1 (Homo sapiens) (UniProt Q16656); assay: ATG_NRF1_CIS: Attagene CIS-FACTORIAL HepG2 Assay for human Nuclear Respiratory Factor 1 (NRF1) Orphan Gene (AID 2282987; active = hit-call score of the fitted dose curve at least 0.9, where 1 is the maximum; inactive = score below 0.9); settings: HepG2 NRF1 cis-element reporter, Attagene multiplex; actives raise or lower the signal
Chain of Nuclear respiratory factor 1 (Homo sapiens) (Q16656 whole entry, looked up, the tested form may be a part): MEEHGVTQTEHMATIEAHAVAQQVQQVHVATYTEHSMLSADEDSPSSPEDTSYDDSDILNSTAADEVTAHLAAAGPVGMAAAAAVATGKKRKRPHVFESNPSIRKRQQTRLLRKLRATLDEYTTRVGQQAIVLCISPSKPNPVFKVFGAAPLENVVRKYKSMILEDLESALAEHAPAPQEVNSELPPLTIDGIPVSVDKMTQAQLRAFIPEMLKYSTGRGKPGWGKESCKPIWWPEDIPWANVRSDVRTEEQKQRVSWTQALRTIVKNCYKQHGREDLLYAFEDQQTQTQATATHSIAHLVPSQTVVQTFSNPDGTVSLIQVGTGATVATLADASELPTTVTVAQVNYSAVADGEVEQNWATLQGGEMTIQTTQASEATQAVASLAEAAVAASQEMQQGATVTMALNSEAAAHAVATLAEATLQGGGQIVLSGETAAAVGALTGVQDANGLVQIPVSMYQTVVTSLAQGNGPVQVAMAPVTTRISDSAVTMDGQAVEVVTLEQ
Outline: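 Cells (HepG2, transient MRTU transfection) are exposed to compound for 24 h, then RNA isolated and reporter mRNA amplified and fluorescently labelled. Fragments are separated by capillary electrophoresis; signal change is fitted bidirectionally relative to DMSO.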

[18] = molecular target: Estrogen-related receptor gamma (Homo sapiens) (UniProt P62508); assay: ATG_ERRg_TRANS: Attagene TRANS-FACTORIAL HepG2 Assay for human Estrogen-Related Receptor gamma (ERRg) (AID 2282977); settings: HepG2 Attagene TRANS reporter, ERRg transactivation;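 note: hits increase reporter signal over DMSO so potencies reflect activators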
Outline: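 Readout: fluorescent reporter-mRNA fragments resolved by capillary electrophoresis after RT-PCR and HpaI cut. Cells: transiently transfected HepG2 carrying GAL4-UAS reporters driven by exogenous NR-Gal4 chimeras, dosed 24 h. Activity fitted upward relative to DMSO baseline.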

Measured: AC50

CCCCN(CCCC)C(=O)N(CCCC)CCCC
active: [1] 50.2 µM | [2] 59.6 µM | [3] 7.92 µM | [8] 15.6 µM | [11] 42.9 µM
inactive: [4] | [5] | [6] | [7] | [9] | [10] | [12]

CC1(C)COCN1
not listed: [7] | [9] | [11] | [18]
inactive: all other assays above

C=CCN(CC=C)CC=C
not listed: [8] | [10] | [11] | [13] | [14] | [15] | [18]
inactive: all other assays above

c1ccc(CN(Cc2ccccc2)Cc2ccccc2)cc1
not listed: [6] | [8] | [10] | [13] | [16] | [18]
inactive: all other assays above

CCCCCc1ccco1
not listed: [6] | [7] | [9] | [14] | [15] | [18]
inactive: all other assays above

COc1ccc(N=Nc2cc(C)c(N=Nc3ccc(S(=O)(=O)O)cc3)cc2OC)cc1
inactive: [1] | [3] | [4] | [5] | [13] | [16] | [10] | [12]
active: [2] 172 µM | [17] 71.8 µM

C=C[Si]1(C)O[Si](C)(C=C)O[Si](C)(C=C)O[Si](C)(C=C)O1 (centres undefined)
inactive: [1] | [2] | [3] | [4] | [5] | [13] | [12] | [17]

CCOc1ccc(NC(=O)CC(C)=O)cc1
not listed: [6] | [7] | [8] | [11] | [14]
inactive: all other assays above

CC=Cc1ccc(OCC)c(O)c1
not listed: [6] | [8] | [13] | [15] | [18]
inactive: all other assays above

CCCCCCOC(=O)CCC
not listed: [6] | [7] | [8] | [10] | [11] | [16] | [18]
inactive: all other assays above

C=CC(C)C#N (centres undefined)
not listed: [13] | [15] | [16] | [17] | [18]
inactive: all other assays above
